beta cell repl: inducers of MIN6 beta-cell proliferation, primary screen, ATP luminescence, uHTS; MIN6 cells proliferation, ATPlite luminescence, 48 h; cells starved in 0.2% serum; 100% = growth in 10% serum; actives 0.29% (n = 330,000); proliferation, % at 10 µM;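 active = compounds whose signal lies at least 3.5 SD above the mean of all wells on their plate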;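 note: 0% = DMSO-treated cells in low-serum medium and 100% = 10% serum control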
H9c2 TAG inh: inhibitors of triacylglycerol accumulation, primary screen, cell-based, uHTS, fluorescence, H9c2 | AID 651582, 2012 | H9c2 cells, Nile Red lipid (TAG) fluorescence; cells loaded with 200 µM oleic acid | inhibition, % at 12.5 µM | actives 0.66% (n = 230,000);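 active = pattern-corrected inhibition of lipid staining of at least 50% with the nuclear-stain viability signal not falling by more than 50%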;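 note: 0% = DMSO wells and 100% = triacsin C control wells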
CHT allo act: CHT positive allosteric modulators, primary screen, cell-based, membrane potential dye, choline EC20 | AID 488977, 2010 | B-score at 10 µM | CHT-expressing cells; stronger effect = higher value; LV-AA mutant CHT in HEK293 cells | actives 0.49% (n = 310,000);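 active = initial fluorescence not abnormally high and integrated response B-score, plate-corrected, over 3 SD above library mean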
Target sequence (Q9GZV3 whole entry, looked up): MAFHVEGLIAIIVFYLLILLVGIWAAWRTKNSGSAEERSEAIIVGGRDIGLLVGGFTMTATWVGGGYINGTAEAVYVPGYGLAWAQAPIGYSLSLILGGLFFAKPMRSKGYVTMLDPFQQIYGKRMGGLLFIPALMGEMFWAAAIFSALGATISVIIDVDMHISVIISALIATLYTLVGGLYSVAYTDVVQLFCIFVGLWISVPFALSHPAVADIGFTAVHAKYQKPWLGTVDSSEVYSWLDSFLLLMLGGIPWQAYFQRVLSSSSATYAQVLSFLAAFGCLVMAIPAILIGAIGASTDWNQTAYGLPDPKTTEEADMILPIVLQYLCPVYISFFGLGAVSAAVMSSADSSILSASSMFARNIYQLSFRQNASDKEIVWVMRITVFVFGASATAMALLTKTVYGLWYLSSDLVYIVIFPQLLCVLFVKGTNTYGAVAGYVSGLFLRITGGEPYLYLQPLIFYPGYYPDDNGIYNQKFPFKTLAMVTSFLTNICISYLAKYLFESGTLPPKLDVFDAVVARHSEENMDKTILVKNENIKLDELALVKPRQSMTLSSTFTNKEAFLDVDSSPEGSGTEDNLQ
CHT inh: inhibitors of human choline transporter CHT | B-score at 10 µM | CHT-expressing cells, membrane potential dye, choline response; stronger effect = lower value | High affinity choline transporter 1 (Homo sapiens), Q9GZV3 | actives 0.86% (n = 310,000);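 active = B-score over 3 SD under the library average, and starting fluorescence ratio not unusually high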;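 note: choline stimulus applied at its EC90 after an EC20 pre-addition; B-score computed on integrated fluorescence ratio after choline addition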
* = called active by the depositor; i = inactive; · = no result given. Compounds with a hit are over-represented: about 1.7% of the library has one in this group of screens.

SMILES | beta cell repl | H9c2 TAG inh | CHT allo act | CHT inh
CN(C(=O)C1CCCN(c2ncnc3c2nc2n3CCCCC2)C1)c1cccc(Cl)c1 (centres undefined) | -1.9 | · | i | i
O=C(CCl)N=c1sccn1Cc1ccc(Cl)cc1Cl | -5.4 | 59.5* | i | i
O=C(CCl)N=c1sccn1Cc1ccccc1Cl | -6.1 | 76.1* | i | i
Cc1cc(C)n2nc(C(=O)Nc3ccc(S(=O)(=O)N4CCCC4)cc3)nc2n1 | -1.4 | 6.0 | i | i
O=C(NC1CCN(Cc2ccccc2)CC1)c1cccc(S(=O)(=O)Nc2ccc(SC(F)F)cc2)c1 | -5.6 | -8.2 | · | ·
CCOc1cc(/C=N/Nc2cc(C)nc(-n3nc(C)cc3C)n2)ccc1O | -6.5 | 67.6* | i | i
COc1nc(NC(C)(C)C)nc(Oc2ccc(=O)n(C)n2)n1 | 3.2 | -15.9 | i | i
CCOc1ccccc1C(=O)N1CCN(c2cccc(Cl)c2)CC1 | -5.5 | · | 12* | i
CCCC1=Nc2cc(C(=O)NCCCOC(C)C)ccc2Sc2ccccc21 | -5.4 | 40.1 | i | i
CCOC(=O)c1nc(N2CCN(C(=O)OCC)CC2)c2c3c(sc2n1)CCCC3 | -3.6 | · | i | -5.9*
O=C(O)c1cccc(N/N=C(\N=Nc2ccccc2)c2ccccc2)c1 | -1.6 | 22.6 | i | -6.44*
Cc1[nH]c2ccccc2c1/C=N/Nc1ccccc1[N+](=O)[O-] | -6.2 | 59.6* | i | i
CC1(C(=O)NS(=O)(=O)C2CC2)CCN(C(=O)C2(c3ccc(Cl)cc3)CCCC2)C1 (centres undefined) | · | 1.7 | · | ·
CN(C)CC/C=C1\c2ccc(F)cc2Sc2cc(F)c(Cl)cc21 | -4.3 | 61.4* | i | i
COCCNC(=O)C1CCCN(C(=O)c2sc(-c3ccccc3)nc2C)CC1 (centres undefined) | · | 4.2 | · | ·
O=C(NNc1c2ccccc2nc2ccccc12)c1ccc(Cl)cc1 | -6.7 | · | i | i
O=c1c(N=Nc2ccc(O)cc2)c(-c2ccccc2)[nH]n1-c1ccc([N+](=O)[O-])cc1 | -6.9 | 88.1* | i | i
COc1ccc(-n2c(C)cc(C(=O)CCl)c2C)cc1 | -6.9 | 64.4* | i | i
COc1ccc(Cc2c3cc(OC)c(OC)cc3cc[n+]2C)cc1OC | -0.4 | · | 12.1* | i
O=C(Nc1cc(S(=O)(=O)N2CCCCC2)ccc1N1CCOCC1)c1ccc(C(F)(F)F)cc1 | -2.0 | -2.5 | · | ·
CC1(OC(=O)c2cccs2)C(=O)C=C2C=C3CCCN3C=C2C1=O (centres undefined) | 3.5 | 8.7 | i | -5.28*
Cc1ccccc1CN1CCCOCCS1(=O)=O | -1.5 | 12.5 | i | i
O=[N+]([O-])c1ccc(N/N=C\c2cccn2-c2ccccc2)nc1 | -5.0 | 55.6* | i | i
CCN1C(=O)[C@H]2[C@@H](c3ccc(-c4cccc(Cl)c4)c(OC)c3)N[C@@](CC(C)C)(C(=O)OC)[C@H]2C1=O | -7.7 | 70.0* | i | i
COc1ccc(-c2[nH]ncc2CNCCn2cccn2)c(F)c1 | -0.7 | -12.3 | i | i
SMILES | beta cell repl | H9c2 TAG inh | CHT allo act | CHT inh
CC1=C/C(=N\NC(=S)Nc2cccnc2)CC(C)(C)C1 | · | 53.3* | · | ·
CCOC(=O)C1CCCN(C(=O)C2(c3ccc(Cl)cc3)CCCC2)CC1 (centres undefined) | · | -7.4 | · | ·
Cc1cccc(-c2noc(-c3csc([C@@H]4C[C@H](O)[C@@H](CO)O4)n3)n2)c1 | · | 9.4 | · | ·
COc1ccccc1C(=O)Nc1ccnn1C1CCN(Cc2cc(C)c(C)cc2C)CC1 | -6.5 | -7.7 | i | -5.27*
O=C(CCl)N=c1sccn1Cc1cccc2ccccc12 | · | 61.6* | · | ·
COc1cccc(CCNS(=O)(=O)CCNC(=O)c2cccc(OC)c2)c1 | -2.4 | -8.0 | i | i
Cc1ccc(NC(=O)CSc2nc3ccccc3c(=O)n2CCCN2CCCCC2)cc1C | -6.0 | 44.8 | 7.28* | i
COc1cccc(Nc2nc3cc(C)ccc3cc2C)c1 | · | 2.6 | · | ·
COc1cccc(C(C)NC(=O)c2ccncc2)c1 (centres undefined) | -3.3 | -5.6 | i | i
CCOC(=O)C1(Cc2ccc(Cl)cc2)CCN(C(=O)c2cc(C)nc(C)n2)CC1 | -2.2 | 9.4 | i | i
C[C@H]1CN=C(N(C)C)N1CCC1CCCCC1 | 6.2 | 9.9 | i | i
C=CCCN(C(C(=O)OC)C(C)C)S(=O)(=O)c1ccccc1Br (centres undefined) | -0.6 | -1.1 | i | i
CC[n+]1ccc2cc(OC)c(OC)cc2c1Cc1ccc(OC)c(OC)c1 | -3.5 | 5.5 | 6.27* | i
COC(=O)c1ccc(Cl)c(NC(=O)NC23CC4CC(CC(C4)C2)C3)c1 | -6.0 | 69.8* | i | i
CC(C)(C)c1ccc(CC(=O)N2CCC2(C)C(=O)NS(=O)(=O)c2ccccc2Cl)cc1 (centres undefined) | · | 1.0 | · | ·
O=c1c(C(c2ccccc2)c2c(O)sc3ccccc3c2=O)c(O)sc2ccccc12 | -4.5 | · | i | -5.24*
Cc1ccc(NC(=O)C2CCCN(c3ncnc4c3nc3n4CCCCC3)C2)cc1Cl (centres undefined) | 0.4 | · | i | i
CCCC1=Nc2cc(C(=O)NCCCOCC)ccc2Sc2ccccc21 | -5.8 | 79.3* | i | i
Cc1occc1C(=O)NNC(=O)CN1C(=O)NC2(CCCCC2)C1=O | -2.0 | -4.8 | · | ·
O=c1c2c(-c3ccccc3)csc2nc2c3ccccc3c(NCCN3CCOCC3)nn12 | · | 100.5* | · | ·
Cc1cccc(NC(=O)COc2cccc3c2CCN(C)C3=O)c1C | -0.3 | -12.0 | i | i
CCC(C)(C)NC(=O)CN(Cc1ccco1)C(=O)CCC(=O)Nc1nccs1 | 0.0 | · | i | i
CN(C)CC/C=C1\c2ccccc2Sc2cc(F)c(Cl)cc21 | -4.1 | 62.2* | i | i
CC(C)(C)OC(=O)[C@H](Cc1ccccc1)NC(=O)c1nc[nH]c1C(=O)N[C@@H](Cc1ccccc1)C(=O)OC(C)(C)C | -8.4 | -10.5 | i | i
CC(C)NS(=O)(=O)c1ccc(OCC(=O)N2CCc3ccccc3C2)cc1 | -0.2 | -14.7 | i | i
SMILES | beta cell repl | H9c2 TAG inh | CHT allo act | CHT inh
Oc1ccc(C=NNc2ccccn2)c(O)c1 | · | 52.6* | · | ·
O=C(c1ccc2c3n(nc2c1)-c1ccccc1CO3)N1CCCCC1 | -5.2 | -9.5 | i | -5.25*
Cn1ccnc1C(=O)c1cc(SCC(=O)NC2CC2)nc2ccccc12 | -4.3 | -5.7 | i | i
CC(O)CNc1ccc(-c2n[nH]c(=O)c3ccccc23)cc1[N+](=O)[O-] (centres undefined) | -1.4 | · | i | i
COc1ccc(-c2sc3ccccc3c2-c2ccc(OCCN(C)C)cc2)cc1 | -6.1 | 63.1* | · | ·
CCN(CC)c1ccc([C@H]2[C@@H]3CCCC[C@]3(O)CCN2CC(=O)NCc2ccco2)cc1 | -1.2 | -2.0 | i | i
